Experimental data: PubChem BioAssay AID652175 (National Center for Advancing Translational Sciences (NCATS), 2013)
Results filed as inconclusive are left out. A call without a number means that no potency is given here. The source made the active and inactive calls. The call rests on the fitted dose curve; in most records, active means well fitted inhibition curve with a large enough effect; inconclusive means small, poorly fitted or top-dose-only effect; inactive means no such curve, though single readings can be large or run the other way.

Assay: qHTS Assay for Lipid Storage Modulators: S3 Assay against Probe and Analogs
Settings: Drosophila S3 cells, BODIPY lipid droplet fluorescence, 18-24 h, oleic acid added to induce droplets; series mostly up to 46.1 µM
Text: Storing lipids as a reservoir for energy or the anabolism of elementary metabolites is a common feature of probably all cells and is conserved from bacteria to humans. The universal cellular lipid storage organelle is the so-called lipid storage droplet (LD). Although ubiquitous, LDs share a simple structure composed of a hydrophobic core that harbors the storage lipids, which is shielded by a droplet-specific phospholipid monolayer to which proteins are attached. The current model of LD biogenesis involves an incorporation of the lipid core into the membrane leaflets of the endoplasmic reticulum (ER) followed by a subsequent budding-like maturation of a LD, which ultimately pinches off. Once released, LD volume can increase by localized lipogenesis or fusion of existing droplets. Storage lipids are re-mobilized enzymatically by lipase activity. Lipase regulation in the adipocyte is heavily studied and involves multiple components including catecholamine signaling, the LD-associated proteins Perilipin and comparative gene identification-58 (CGI-58) and at least two lipases named hormone sensitive lipase (HSL) and adipocyte triglyceride lipase (ATGL). LD regulation outside of the adipocyte is poorly understood and only few components are known. However, there is an urgent need to learn more about ectopic fat depots as mislocalized storage of lipids, for example in the liver or muscle, is an eminent health problem associated with insulin resistance or the metabolic syndrome. We developed a laser-scanning cytometer assay to enable 1,536-well screening and combined the results of the small molecules screen with an RNAi database based on lipid storage. In this assay we tested analogs of the probe against the original qHTS assay, which involved drosophila melanogaster cells (S3), to see if these small molecules could disrupt lipid storage. NIH Molecular Libraries Probe Production Centers Network [MLPCN] NIH Chemical Genomics Center [NCGC] MLPCN Grant: MH085686 Assay Submitter (PI): Mathias Beller, Max-Planck-Institut fur Biophysikalische Chemie
qHTS was performed with embryonic Drosophila S3 cells (Bloomington Drosophila Genomics Resource Center [DGRC]). We dispensed 4 uL of cells at 1.25 x 10^6 cells/mL into LoBase Aurora COC 1,536-well plates (black walled, clear bottom) with a bottle-valve solenoid-based dispenser (Aurora) to obtain 5,000 cells/well. Triacsin C (Sigma-Aldrich T-4540), an inhibitor of long-chain fatty acyl CoA synthetase that blocks synthesis of triglycerides, was used as a positive control for lipid under-storage. A total of 23 nL of compounds dissolved in DMSO at different concentrations were transferred to the assay plates using a Kalypsys pin tool equipped with a 1,536-pin array containing 10-nL slotted pins (FP1S10, 0.457-mm diameter, 50.8 mm long; V&P Scientific). The final DMSO concentration was 0.46%. One microliter of oleic acid at 400 uM (Calbiochem, #4954) was added to induce lipid droplet formation in the cells, and the plates were lidded with stainless steel rubber gasket lined lids containing pinholes. After 18-24 h incubation at 25 0C and 95% humidity, 4 uL of the BODIPY lipid dye 493/503 (1:2000, Molecular Probes) and the Cell Tracker Red CMTPX dye (Life Technologies, # 34552) were added to the wells to stain lipid droplets and enumerate cell number, respectively. Fluorescence was detected by excitation of the fluorophores with a 488-nm laser on an Acumen Explorer (TTP Lab Tech). The total intensity in channel 1 (500-530 nm) reflected lipid droplet accumulation. Cells were detected using channel 3 (575-640 nm) with 5-um width and 100-um depth filters. The ratio of the total intensity in PMT channel 1 over total intensity of channel 3 was also calculated. Percent activity was computed relative to an internal control (100% inhibited lipid droplet deposition due to the presence of 20 uM Triacsin C), which was added to 32 wells/plate.

Row | Structure (SMILES) | Potency
1 | CC(C)(C)OC(=O)NCCOCCOCCOc1ccc(-n2ncc3c2CCCC3NC(=O)c2ccccn2)cc1 (stereo not given) | 9.3 nM (active)
2 | CCOc1ccc(CCNC(=O)c2cc3sccc3n2Cc2ccncc2)cc1OCC | 132 nM (active)
3 | O=C(NC1CCCc2c1cnn2-c1ccc(F)cc1F)C1CC1 (stereo not given) | inactive
4 | CCOc1ccc(CCNC(=O)c2cc3sccc3n2Cc2ccc(Cl)c(F)c2)cc1OCC | 5.9 nM (active)
5 | CCOc1ccc(CCNC(=O)C2=C(C)OCCO2)cc1OCC | inactive
6 | CCOc1ccc(CCNC(=O)c2cc3sccc3n2Cc2ccccn2)cc1OCC | 29.6 nM (active)
7 | CC1(C)CCC(c2ccc(Cl)cc2)=C(CN2CCN(c3ccc(C(=O)NS(=O)(=O)c4ccc(N[C@H](CCN5CCOCC5)CSc5ccccc5)c(S(=O)(=O)C(F)(F)F)c4)cc3)CC2)C1 | 526 nM (active)
8 | CCOc1ccc(CCNC(=O)c2cc3sccc3n2CCN2CCN(C)CC2)cc1OCC | 332 nM (active)
9 | CCOc1ccc(CCNC(=O)c2cc3sccc3[nH]2)cc1OCC | inactive
10 | Cc1cc2c(cc1C1(c3ccc(C(=O)O)cc3)CC1)C(C)(C)CCC2(C)C | inactive
11 | O=C(NC1CCCc2c1cnn2-c1ccc(F)cc1F)c1cnon1 (stereo not given) | inactive
12 | CC(C)(C)OC(=O)NCCOCCOCCOc1cccc(-n2ncc3c2CCCC3NC(=O)c2ccccn2)c1 (stereo not given) | 18.7 nM (active)
13 | CCOC(=O)C1CCN(C(=O)C(C)(C)NC(=O)Nc2cccc(C(=O)OC)c2)CC1 | inactive
14 | CCOC(=O)C1CCN(C(=O)C(C)(C)NC(=O)Nc2cccc(-c3csc(C)n3)c2)CC1 | inactive
15 | CCOc1ccc(CCNC(=O)c2cc3sccc3n2Cc2ccccc2)c(F)c1OCC | inactive
16 | O=C(Cc1ccccc1)NC1CCCc2c1cnn2-c1ccc(F)cc1F (stereo not given) | inactive
17 | CC(C)(NC(=O)Nc1ccccc1Cl)C(=O)N1CCC(C(=O)O)CC1 | inactive
18 | O=C(NCCc1ccc2c(c1)OCO2)c1cc2sccc2n1Cc1ccccc1 | inactive
19 | CCOC(=O)C1CCN(C(=O)C(C)(C)NC(=O)Nc2cccc(OC)c2)CC1 | inactive
20 | CCOC(=O)C1CCN(C(=O)C(C)(C)NC(=O)Nc2ccc(CN3CCOCC3)cc2)CC1 | inactive

Row | Structure (SMILES) | Potency
21 | CCOc1ccc(CCNC(=O)C2(c3ccccc3)CC2)cc1OCC | inactive
22 | CCOc1ccc(CCNC(=O)c2ccccn2)cc1OCC | inactive
23 | O=C(N[C@H]1CCCc2c1cnn2-c1ccc(F)cc1F)c1ccccn1 | inactive
24 | CCOC(=O)C1CCN(C(=O)C(C)(C)NC(=O)Nc2ccc([N+](=O)[O-])cc2)CC1 | inactive
25 | O=C(O)CCc1ccc(NCc2cccc(Oc3ccccc3)c2)cc1 | inactive
26 | COc1nc(-c2ccc3c(c2)OCO3)n(-c2ccc(NC(=O)CSc3ccccc3)cc2)n1 | inactive
27 | CCOc1ccc(CCNC(=O)C2CCCCC2)cc1OCC | inactive
28 | CCOc1ccc(CCNC(=O)c2ccc(N3N=C(C)CC3=O)cc2)cc1OCC | inactive
29 | COc1cc(C)c(Sc2cnc(NC(=O)c3ccc(CNC(C)C(C)(C)C)cc3)s2)cc1C(=O)N1CCN(C(C)=O)CC1 (stereo not given) | inactive
30 | CCn1c(C(=O)NCCc2ccc(OC)c(OC)c2)cc2sccc21 | inactive
31 | O=C(Nc1cccc2c1cnn2-c1ccc(F)cc1)c1ccccn1 | inactive
32 | O=C(NCCc1ccc2c(c1)OCO2)c1cc2sccc2[nH]1 | inactive
33 | CCOC(=O)C1CCN(C(=O)C(C)(C)NC(=O)Nc2ccc(OC)c(Cl)c2)CC1 | inactive
34 | CCOC(=O)C1CCN(C(=O)C(C)(C)NC(=O)Nc2ccc3ccccc3c2)CC1 | 4690 nM (active)
35 | CCOc1ccc(CCNC(=O)c2ccc3ccccc3n2)cc1OCC | inactive
36 | CCOC(=O)C1CCN(C(=O)C(C)(C)NC(=O)Nc2ccc(C#N)cc2)CC1 | inactive
37 | CCOc1cc(CCNC(=O)c2cc3sccc3n2Cc2ccccc2)cc(F)c1OCC | 33.2 nM (active)
38 | CCOc1ccc(CCNC(=O)c2cc3sccc3n2C(C)C)cc1OCC | 187 nM (active)
39 | CCOc1ccc(CCNC(=O)c2ccc(C3(C(F)(F)F)N=N3)cc2)cc1OCC | inactive
40 | CCOc1cc2c(cc1OCC)CN(C(=O)c1cc3sccc3n1Cc1ccccc1)CC2 | 1320 nM (active)
